Assay outcomes from PubChem.
The list is not random: actives were taken first. Their share in the collection is about 4.7%.
D1 antagonist: Antagonist of Human D 1 Dopamine Receptor: qHTS | D(1A) dopamine receptor (Homo sapiens), P21728 | HEK293 TREx D1 cells, calcium flux, dopamine EC80; stronger effect = lower value | activity change, negative = inhibition, % at 10 µM | 3.2% of 360,000 active | AID 504652, 2011; in the data active = activity change below about -30%
Target sequence (P21728 whole entry, looked up): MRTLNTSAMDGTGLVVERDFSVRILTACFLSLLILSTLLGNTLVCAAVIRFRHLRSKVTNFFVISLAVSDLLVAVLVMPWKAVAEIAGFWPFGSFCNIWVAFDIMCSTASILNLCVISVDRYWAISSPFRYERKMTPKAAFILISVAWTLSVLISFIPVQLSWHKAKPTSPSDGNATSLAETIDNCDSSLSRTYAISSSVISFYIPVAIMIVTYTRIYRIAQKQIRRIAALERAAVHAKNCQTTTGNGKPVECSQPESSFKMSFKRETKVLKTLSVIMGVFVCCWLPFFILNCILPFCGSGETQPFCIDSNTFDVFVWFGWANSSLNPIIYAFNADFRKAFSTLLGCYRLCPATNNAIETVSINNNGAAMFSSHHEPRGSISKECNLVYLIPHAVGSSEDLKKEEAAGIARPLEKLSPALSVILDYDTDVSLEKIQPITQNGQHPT
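Compound effects on dopamine-evoked calcium signalling were measured in tetracycline-induced HEK293 Trex D1 cells. Dopamine at EC80 followed a 180 s compound pre-read, and fluorescence was tracked kinetically for 180 s more.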
TRHR PAM: qHTS for Small Molecule Agonists and Allosteric Enhancers of Human TRH Receptor: Primary Screen for Enhancers. enhancement, % at 2 µM. AID 493056, 2011. 0.66% of 360,000 active. TRHR cells, fluo-8 calcium fluorescence, EC20 TRH enhancement; in the data active = enhancement above about 30%
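TRHR-expressing cells loaded with fluo-8 calcium dye were read kinetically (ex 480/em 530) during compound addition, then stimulated with an EC20 of TRH (10 nM final). Enhancement of the Gq-mediated intracellular calcium response was scored.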
TRHR ag: qHTS for Small Molecule Agonists and Allosteric Enhancers of Human TRH Receptor: Primary Screen for Agonists; Thyrotropin-releasing hormone receptor (Homo sapiens), P34981; AID 493084, 2011; TRHR cells, calcium flux fluo-8, FDSS agonist mode; 0.18% of 360,000 active; activation, % at 2 µM
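Steps: seed TRHR cells overnight; add fluo-8 no-wash Ca dye, RT 30 min–1.5 h; record 10 s baseline; pin-transfer compounds; monitor fluorescence 1 cycle/s for the agonist window. Calcium increases flag candidate agonists.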
D1 potentiator: Potentiators of Human D1 Dopamine Receptor: qHTS. D(1A) dopamine receptor (Homo sapiens), P21728. HEK293 TREx D1 cells, calcium flux, dopamine EC20 potentiation. potentiation, % at 10 µM. 0.036% of 360,000 active. AID 504651, 2011; in the data active = potentiation above about 30%
D1 ag: Allosteric Agonists of the Human D1 Dopamine Receptor: qHTS. 1% of 360,000 active. activation, % at 2 µM. D(1A) dopamine receptor (Homo sapiens), P21728. HEK293 T-REx D1 cells, calcium flux, agonist mode
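Tetracycline-induced HEK293 TREx D1 cells, force-coupled to calcium signalling, were dye-loaded with a no-wash calcium kit. Compound was pin-added after a 10 s baseline. Fluorescence was read kinetically at 1 cycle/s for 180 s, with calcium rises flagged as agonism.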
Of the large screens only hits and unclear results are named; the others gave an inactive call; ! = not confirmed by another sample. Cut-off read from the data, not from the text of the source, unless noted: active = activation above about 30%; inactive = the rest.

Cc1csc(CNc2ncnc3ccc(-c4ccco4)cc23)c1	D1 antagonist -39.3
Cc1ccc(NC(=O)COC(=O)Cn2cnc3c2c(=O)n(C)c(=O)n3C)c(Cl)c1	none
COC(=O)CN1C(=O)CSc2ccc(S(=O)(=O)Nc3ccc(C)c(Cl)c3)cc21	none
CC(NC(=O)COC(=O)c1ccco1)c1ccccc1 (configuration not stated)	none
Cc1ccc(C)c(N2CCN(S(=O)(=O)c3csc(C(N)=O)c3)CC2)c1	TRHR PAM 32.2!
FC(F)Sc1ccc(NC(=S)NC2CCCC2)cc1	D1 antagonist -34.2
Cc1ccc(C(C)NC(=O)/C(C#N)=C\c2c(C)[nH]c3ccccc23)cc1 (configuration not stated)	D1 ag 48.1
O=C(NCc1ccc(Cl)cc1)c1ccc(N2CCCC2=O)cc1	none
CCOc1ccc(NC2=C(OC)C(=O)c3ccccc3C2=O)cc1	D1 antagonist -32.6
CCCN(CCC)S(=O)(=O)c1ccc2c(c1)N(CC(=O)NC(C)c1ccccc1)C(=O)CS2 (configuration not stated)	none
COc1cc(NC(=O)Cn2c(=O)nc(-c3ccccc3F)c3cc(Cl)ccc32)cc(OC)c1	none
CCc1ccc(C(C(=O)NCCOC)N(C(=O)Cn2nnc3ccccc32)c2cccnc2)cc1 (configuration not stated)	none
CCOc1cccc(C(=O)Nc2ccc(NC(=O)c3cc4ccccc4o3)c(OC)c2)c1	D1 antagonist -39
CCN(/C=N/c1sc2c(c1C#N)CC(C)(C)NC2(C)C)CC	none
COc1cccc(C(=O)NC(C)c2ccc(Br)cc2)c1 (configuration not stated)	none
O=C(CCCCCNc1nc(=S)[nH]c2ccccc12)NCCC1=CCCCC1	none
CCOC(=O)N1CCN(C(=O)c2ccc3c(c2)N(Cc2ccccc2F)C(=O)c2ccccc2S3=O)CC1 (configuration not stated)	D1 antagonist -47
Cc1ccc(S(=O)(=O)c2c[nH]c3cc4c(cc3c2=O)OCO4)cc1	none
CN1CCN(C(=O)CCn2c(=O)c3cccn3c3cccnc32)CC1	none
O=C(CSCc1nc2cccnc2n1C1CCCCC1)NCc1cccc(Br)c1	none
CCOC(=O)c1[nH]c2c(c1Cc1ccccc1)C(=O)CC(c1ccc(Cl)cc1)C2 (configuration not stated)	none
O=C(NCc1ccccc1CN1CCCC1)c1cccc(N2CCCC2=O)c1	D1 antagonist -36.7 (no result: D1 potentiator)
COc1ccc(N=Cc2c(O)c3ccccc3n2C(C)=O)cc1	TRHR ag 34, D1 ag 119
CN1CC[C@]2(CCN3CCc4c(oc5ccccc45)[C@@H]3C2)N(C)C1=O	none
Cc1cc(Cl)nc(-n2nc(C)cc2C)n1	D1 antagonist -42
COc1cccc(/C=C2\Sc3ccc(C(=O)NCc4cccnc4)cc3N(C)C2=O)c1	none
O=C1c2ccccc2C(=O)N1CCCCSc1nnnn1-c1ccccc1	D1 antagonist -30, D1 ag 71
COc1ccc(OC(=O)COc2ccc(Cl)cc2)cc1	TRHR PAM 39.1
O=C(Nc1ccc(C(=O)Oc2ccccc2)c(O)c1)c1ccco1	D1 antagonist -36
O=C(NNC(=S)NC(=O)c1ccccc1)c1cccc([N+](=O)[O-])c1	none
Cc1nc(-c2cccnc2)sc1C(=O)Nc1ccc(C(F)(F)F)cc1	D1 antagonist -33.3
COc1cccc(-c2nnc(NC(=O)c3ccccc3Br)o2)c1	none
OC(CN1CCCCC1)CN1CCCCC1	none
O=C(COC(=O)c1cc(Cl)ccc1O)c1ccc2c(c1)OCO2	TRHR PAM 38.4
O=C(CCSCc1ccc(Cl)cc1)NCc1ccc(F)cc1Cl	D1 antagonist -33
O=C(c1ccccc1Cl)N1CCNCC1	none
Cc1noc(C)c1S(=O)(=O)NC1CCN(Cc2ccccc2)CC1	D1 antagonist -40.7
COc1cccc(Oc2ccc(S(=O)(=O)N3CCCC3)cc2[N+](=O)[O-])c1	TRHR PAM 32
COC(=O)c1scc(-c2ccc(C)cc2)c1S(=O)(=O)Nc1cc(OC)c(OC)c(OC)c1	none
Cc1ccc(C)c(OCCC(=O)OCC(=O)Nc2ccc(C)c(S(=O)(=O)N3CCCCC3)c2)c1	D1 antagonist -31.6
CCOC(=O)/C(=C\c1ccc([N+](=O)[O-])o1)NC(=O)c1ccccc1	D1 antagonist -36.1
CCOc1ccc2c(c1)C(=NNC(=O)c1ccncc1)c1cc(OCC)ccc1-2	TRHR PAM 35
CCN(CC)c1ccc2c(c1)oc(=O)c1c(Cl)cc(=O)oc12	D1 antagonist -38.1, TRHR ag 75.1, D1 ag 141.8
O=C(COC(=O)CNC(=O)c1ccc(Cl)cc1Cl)Nc1cccc(S(=O)(=O)N2CCCC2)c1	D1 antagonist -31.8
CC(C)(C)c1ccc(C(=O)Nc2ccc(-c3nc4cc(Cl)ccc4o3)cc2)cc1	none
Cc1ccccc1CNC(=O)CN1CCSc2ccccc21	D1 antagonist -31
Cc1ccc(S(=O)(=O)N/N=C/c2ccc(C#N)cc2)cc1	none
Fc1cccc(CSc2ncnc3c2oc2ccccc23)c1	D1 antagonist -93
COc1ccc(NC(=O)C2=C(C)Nc3ncnn3C2c2ccc(C)o2)cc1 (configuration not stated)	none
COc1nc(-c2ccccc2)ccc1-c1noc(-c2ccccc2F)n1	D1 ag 159
CSC1=NSC2=NC(=O)/C(=C\c3cccs3)C(=N)N12	none
Cc1cccc(NC(=S)NC2CC3CCC(C2)N3Cc2ccco2)c1C (configuration not stated)	none
S=C(NCC1CCCO1)N1CCN(c2nc(-c3ccc(Cl)cc3)cs2)CC1 (configuration not stated)	D1 antagonist -30.2
CN(NC(=O)Nc1ccc(Cl)cc1)c1c(Cl)c(Cl)nn1C	D1 antagonist -40.5
Cc1c(S(=O)(=O)Nc2ccc(Oc3ccccc3)cc2)c(=O)n(C)c(=O)n1C	none
Cc1sc2nc(CN3CCCC3)nc(N3CCN(S(=O)(=O)c4cccs4)CC3)c2c1C	none
